# Data taken from the supplement of paper PMC11732987, “Enantioselective OTUD7B fragment discovery through chemoproteomics screening and high-throughput optimisation” (Communications Chemistry, 2025).
# A number with no mark means an inactive call.
# Experiments:
# Assay in all cases: log2 ratio of Biotin-Ahx-Ub-VS probe labelling (fragment/DMSO); higher = less target engagement (more negative = stronger competition), active = hit call of the paper (q ≤ 0.05, log2 ratio ≤ -1)
# Conditions in all cases: compound concentration: 200 uM; treatment time: 3 h
# ALG13 = biological target: T1, ALG13 (UniProt Q9NP73)
# T1 sequence (whole entry): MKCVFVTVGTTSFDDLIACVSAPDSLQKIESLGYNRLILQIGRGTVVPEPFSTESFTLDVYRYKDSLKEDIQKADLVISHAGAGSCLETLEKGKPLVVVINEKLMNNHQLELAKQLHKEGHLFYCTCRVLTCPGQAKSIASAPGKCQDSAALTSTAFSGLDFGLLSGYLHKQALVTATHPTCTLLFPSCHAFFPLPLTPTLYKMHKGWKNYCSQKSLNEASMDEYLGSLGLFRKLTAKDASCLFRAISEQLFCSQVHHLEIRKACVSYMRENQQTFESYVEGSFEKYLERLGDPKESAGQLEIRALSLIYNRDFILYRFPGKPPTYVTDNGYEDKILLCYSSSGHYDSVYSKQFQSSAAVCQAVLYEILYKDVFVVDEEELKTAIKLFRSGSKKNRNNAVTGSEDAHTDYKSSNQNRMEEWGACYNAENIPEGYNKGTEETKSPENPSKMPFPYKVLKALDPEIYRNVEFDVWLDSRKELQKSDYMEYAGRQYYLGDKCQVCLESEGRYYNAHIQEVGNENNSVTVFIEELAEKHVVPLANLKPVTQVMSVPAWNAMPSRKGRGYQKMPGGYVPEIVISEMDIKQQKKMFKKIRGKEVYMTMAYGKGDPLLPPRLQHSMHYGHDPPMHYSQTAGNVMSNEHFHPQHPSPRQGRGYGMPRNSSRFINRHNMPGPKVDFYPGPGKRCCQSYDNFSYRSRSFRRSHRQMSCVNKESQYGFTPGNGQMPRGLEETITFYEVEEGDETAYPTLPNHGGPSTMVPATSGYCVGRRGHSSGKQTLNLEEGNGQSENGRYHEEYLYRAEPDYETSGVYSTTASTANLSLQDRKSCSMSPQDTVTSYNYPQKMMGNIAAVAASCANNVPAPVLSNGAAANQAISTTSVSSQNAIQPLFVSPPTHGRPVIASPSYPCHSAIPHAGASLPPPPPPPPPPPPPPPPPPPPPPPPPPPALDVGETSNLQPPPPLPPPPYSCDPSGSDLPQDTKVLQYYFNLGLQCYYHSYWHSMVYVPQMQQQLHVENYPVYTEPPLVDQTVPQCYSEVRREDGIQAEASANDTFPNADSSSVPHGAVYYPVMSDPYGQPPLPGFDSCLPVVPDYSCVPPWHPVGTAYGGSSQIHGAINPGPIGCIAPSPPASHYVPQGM
# How it was run: (§1)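 Fragment (200 µM) or vehicle was incubated for 3 h with triplicate HEK293T lysate samples of 495 µg, which were then treated with Biotin-Ahx-Ub-VS at 0.5 µM final for 1 h. Labelled DUBs were enriched on NeutrAvidin, digested with LysC and trypsin, and analysed by diaPASEF LC-MS/MS. Values are average log2 fragment/vehicle ratios from an unpaired t-test on global-median-normalised Spectronaut label-free quantities, using proteins with ≥2 unique peptides.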
# ATXN3 = ATXN3 (UniProt P54252)
# Chain of ATXN3 (P54252 whole entry): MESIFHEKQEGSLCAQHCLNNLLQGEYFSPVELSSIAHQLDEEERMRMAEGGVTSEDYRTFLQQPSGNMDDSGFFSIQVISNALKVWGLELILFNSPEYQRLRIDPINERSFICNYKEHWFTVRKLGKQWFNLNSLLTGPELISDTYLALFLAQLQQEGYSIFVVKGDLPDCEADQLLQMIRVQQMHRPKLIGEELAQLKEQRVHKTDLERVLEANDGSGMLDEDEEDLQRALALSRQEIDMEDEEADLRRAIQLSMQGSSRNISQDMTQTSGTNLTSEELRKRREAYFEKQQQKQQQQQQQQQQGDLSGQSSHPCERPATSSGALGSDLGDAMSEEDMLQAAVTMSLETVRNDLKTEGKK
# How it was run: as §1
# BAP1 = biological target: T2, BAP1 (UniProt Q92560)
# T2 sequence (whole entry): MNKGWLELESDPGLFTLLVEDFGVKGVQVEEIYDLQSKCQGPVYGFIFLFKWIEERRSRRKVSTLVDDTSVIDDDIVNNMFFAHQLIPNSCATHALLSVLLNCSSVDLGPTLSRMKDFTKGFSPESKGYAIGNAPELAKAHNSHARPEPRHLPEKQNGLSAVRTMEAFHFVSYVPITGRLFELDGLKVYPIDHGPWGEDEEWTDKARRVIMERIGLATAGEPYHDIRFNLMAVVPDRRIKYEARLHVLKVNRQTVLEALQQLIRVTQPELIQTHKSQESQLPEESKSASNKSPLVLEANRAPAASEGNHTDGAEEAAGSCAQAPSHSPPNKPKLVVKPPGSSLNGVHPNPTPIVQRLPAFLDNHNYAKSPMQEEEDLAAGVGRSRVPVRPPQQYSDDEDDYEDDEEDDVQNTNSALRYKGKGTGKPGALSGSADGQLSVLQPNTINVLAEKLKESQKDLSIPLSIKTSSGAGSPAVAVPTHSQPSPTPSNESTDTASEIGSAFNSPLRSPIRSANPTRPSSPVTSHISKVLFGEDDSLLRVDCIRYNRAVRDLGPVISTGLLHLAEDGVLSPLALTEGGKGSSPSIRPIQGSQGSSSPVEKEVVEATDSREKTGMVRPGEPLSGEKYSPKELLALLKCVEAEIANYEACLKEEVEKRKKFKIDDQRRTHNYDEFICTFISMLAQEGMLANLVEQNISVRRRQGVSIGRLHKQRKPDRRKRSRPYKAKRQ
# How it was run: as §1
# EIF3F = EIF3F (UniProt O00303)
# Chain of EIF3F (O00303 whole entry): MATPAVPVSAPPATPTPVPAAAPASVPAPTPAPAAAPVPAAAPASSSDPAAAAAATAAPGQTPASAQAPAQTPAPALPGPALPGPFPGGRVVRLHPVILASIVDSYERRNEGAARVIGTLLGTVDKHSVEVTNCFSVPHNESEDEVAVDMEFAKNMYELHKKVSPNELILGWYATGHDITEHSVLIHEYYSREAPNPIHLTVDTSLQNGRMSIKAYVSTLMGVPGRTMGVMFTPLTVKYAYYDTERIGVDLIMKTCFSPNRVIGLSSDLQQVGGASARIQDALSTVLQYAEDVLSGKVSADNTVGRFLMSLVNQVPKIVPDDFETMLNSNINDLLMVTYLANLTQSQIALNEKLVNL
# How it was run: as §1
# EIF3H = EIF3H (UniProt O15372)
# Chain of EIF3H (O15372 whole entry): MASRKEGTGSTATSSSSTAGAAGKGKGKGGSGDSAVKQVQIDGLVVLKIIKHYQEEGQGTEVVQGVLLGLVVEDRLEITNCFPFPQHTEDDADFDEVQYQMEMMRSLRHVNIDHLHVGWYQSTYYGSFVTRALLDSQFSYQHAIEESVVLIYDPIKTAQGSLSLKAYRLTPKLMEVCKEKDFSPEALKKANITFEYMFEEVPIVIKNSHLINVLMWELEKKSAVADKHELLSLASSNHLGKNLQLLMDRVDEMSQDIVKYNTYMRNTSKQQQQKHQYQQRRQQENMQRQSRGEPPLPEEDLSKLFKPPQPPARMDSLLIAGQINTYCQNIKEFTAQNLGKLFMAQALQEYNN
# How it was run: as §1
# FAM105A = biological target: T3, FAM105A (UniProt Q9NUU6)
# T3 sequence (whole entry): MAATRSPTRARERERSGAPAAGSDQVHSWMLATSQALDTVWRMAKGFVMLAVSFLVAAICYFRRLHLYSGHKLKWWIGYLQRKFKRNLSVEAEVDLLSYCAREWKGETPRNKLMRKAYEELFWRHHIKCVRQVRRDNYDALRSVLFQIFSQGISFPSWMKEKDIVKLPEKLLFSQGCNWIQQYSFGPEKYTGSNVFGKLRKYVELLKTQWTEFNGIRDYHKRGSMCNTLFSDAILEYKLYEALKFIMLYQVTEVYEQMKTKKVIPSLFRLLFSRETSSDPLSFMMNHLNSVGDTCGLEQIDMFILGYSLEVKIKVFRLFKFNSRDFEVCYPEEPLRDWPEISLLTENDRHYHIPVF
# How it was run: as §1
# OTUB1 = OTUB1 (UniProt Q96FW1)
# Chain of OTUB1 (Q96FW1 whole entry): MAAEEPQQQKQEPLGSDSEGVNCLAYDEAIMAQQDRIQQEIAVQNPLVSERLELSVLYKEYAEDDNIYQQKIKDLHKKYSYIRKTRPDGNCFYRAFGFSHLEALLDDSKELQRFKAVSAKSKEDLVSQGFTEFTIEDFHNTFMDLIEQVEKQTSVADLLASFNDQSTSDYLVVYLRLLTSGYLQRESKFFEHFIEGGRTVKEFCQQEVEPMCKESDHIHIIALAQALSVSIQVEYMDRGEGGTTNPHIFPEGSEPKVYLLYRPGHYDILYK
# How it was run: as §1
# OTUD4 = biological target: T4, OTUD4 (UniProt Q01804)
# T4 sequence (whole entry): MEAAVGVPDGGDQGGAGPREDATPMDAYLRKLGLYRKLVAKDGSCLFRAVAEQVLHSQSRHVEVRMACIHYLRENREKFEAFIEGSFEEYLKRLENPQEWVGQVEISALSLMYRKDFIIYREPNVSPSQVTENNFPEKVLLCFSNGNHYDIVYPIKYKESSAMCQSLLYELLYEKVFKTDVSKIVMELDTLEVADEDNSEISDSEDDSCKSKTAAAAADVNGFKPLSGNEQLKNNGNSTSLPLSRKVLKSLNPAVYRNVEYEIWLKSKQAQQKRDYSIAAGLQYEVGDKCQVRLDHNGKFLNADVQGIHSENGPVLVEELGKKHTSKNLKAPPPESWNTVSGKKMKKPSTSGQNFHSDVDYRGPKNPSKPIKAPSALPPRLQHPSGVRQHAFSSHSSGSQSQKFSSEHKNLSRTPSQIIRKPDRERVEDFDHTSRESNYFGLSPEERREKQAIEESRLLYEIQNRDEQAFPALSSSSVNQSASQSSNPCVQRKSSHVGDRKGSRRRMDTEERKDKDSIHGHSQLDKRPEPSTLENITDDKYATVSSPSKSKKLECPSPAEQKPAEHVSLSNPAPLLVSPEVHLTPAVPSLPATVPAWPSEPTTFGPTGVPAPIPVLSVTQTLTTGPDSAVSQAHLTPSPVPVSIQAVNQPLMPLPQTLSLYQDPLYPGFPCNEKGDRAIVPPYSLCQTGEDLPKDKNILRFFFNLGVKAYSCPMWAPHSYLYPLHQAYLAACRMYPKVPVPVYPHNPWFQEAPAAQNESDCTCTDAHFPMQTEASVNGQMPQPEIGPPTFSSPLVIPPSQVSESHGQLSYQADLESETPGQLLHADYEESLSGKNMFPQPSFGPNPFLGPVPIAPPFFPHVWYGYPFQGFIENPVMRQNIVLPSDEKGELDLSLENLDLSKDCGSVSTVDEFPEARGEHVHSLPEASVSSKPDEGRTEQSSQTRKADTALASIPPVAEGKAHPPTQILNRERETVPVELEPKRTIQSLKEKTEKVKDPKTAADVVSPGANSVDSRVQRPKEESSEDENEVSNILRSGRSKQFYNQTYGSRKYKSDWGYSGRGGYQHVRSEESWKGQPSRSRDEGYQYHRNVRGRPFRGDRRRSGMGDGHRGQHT
# How it was run: as §1
# OTUD5 = biological target: T5, OTUD5 (UniProt Q96G74)
# T5 sequence (whole entry): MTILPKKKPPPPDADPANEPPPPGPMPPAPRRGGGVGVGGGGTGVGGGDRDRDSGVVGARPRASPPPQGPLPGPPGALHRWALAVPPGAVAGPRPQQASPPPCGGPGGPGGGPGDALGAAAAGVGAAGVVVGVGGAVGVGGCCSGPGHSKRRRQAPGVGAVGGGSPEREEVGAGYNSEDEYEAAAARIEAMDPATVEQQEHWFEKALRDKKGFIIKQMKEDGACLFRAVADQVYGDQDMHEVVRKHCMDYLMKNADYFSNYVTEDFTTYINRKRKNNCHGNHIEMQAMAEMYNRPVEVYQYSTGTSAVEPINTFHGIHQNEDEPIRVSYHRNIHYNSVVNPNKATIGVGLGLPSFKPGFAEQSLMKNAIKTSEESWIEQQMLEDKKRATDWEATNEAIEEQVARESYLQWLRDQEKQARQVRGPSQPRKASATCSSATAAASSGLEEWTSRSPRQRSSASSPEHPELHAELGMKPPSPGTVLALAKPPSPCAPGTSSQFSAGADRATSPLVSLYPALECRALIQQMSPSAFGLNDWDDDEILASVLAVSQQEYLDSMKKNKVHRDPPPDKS
# How it was run: as §1
smiles,measurement,setting,value
O=C(CCl)N1CCC(S(=O)(=O)c2ccc(F)cc2)CC1,log2 ratio of Biotin-Ahx-Ub-VS probe labelling,ALG13,-0.536
same,log2 ratio of Biotin-Ahx-Ub-VS probe labelling,ATXN3,-0.72
same,log2 ratio of Biotin-Ahx-Ub-VS probe labelling,BAP1,-1.46 (active)
same,log2 ratio of Biotin-Ahx-Ub-VS probe labelling,EIF3F,-0.133
same,log2 ratio of Biotin-Ahx-Ub-VS probe labelling,EIF3H,0.256
same,log2 ratio of Biotin-Ahx-Ub-VS probe labelling,FAM105A,-0.39
same,log2 ratio of Biotin-Ahx-Ub-VS probe labelling,OTUB1,0.147
same,log2 ratio of Biotin-Ahx-Ub-VS probe labelling,OTUD4,-0.273
same,log2 ratio of Biotin-Ahx-Ub-VS probe labelling,OTUD5,-0.457
